RE007 growth inh – less growth of the S. pombe RE007 Vpr strain; S. pombe RE007 Vpr strain, BacTiter-Glo ATP luminescence, 24 h; Potency, µM (titrated, usually from 92.2 µM), for the others: at the highest dose activity change, negative = less growth, actives largely listed as inhibitors; hit rate 0.21% among 360,000; AID 651644; active = well fitted falling curve with a large enough effect; inconclusive = small, poorly fitted or top-dose-only effect; inactive = no such curve, though single readings can be large or run the other way; note: % is set by controls: 0 for no effect and ±100 for the full control effect; nearly all actives have a fitted effect of over 50% in size
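Fission yeast strain RE007, carrying one chromosomally integrated HIV-1 vpr copy, was seeded at OD 0.01 in PMG+AL medium with 23 nL pinned compound. After 24 h at 30 °C and 99% humidity, viability was read by BacTiter-Glo luminescence.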
Pf growth 96h – P. falciparum growth inhibition at 96 hour, primary screen for plastid delayed-death inhibitors | AID 504834 | P. falciparum luciferase reporter growth, 96 h | hit rate 6.9% among 320,000 | Potency, µM (titrated, usually from 28.7 µM), inactives show at the highest dose activity change, negative = inhibition, most hits filed as inhibitors; active = well fitted inhibition curve with a large enough effect; inconclusive = small, poorly fitted or top-dose-only effect, or another doubt; inactive = no such curve, though single readings can be large or run the other way; note: % is set by controls: 0 for no effect and ±100 for the full control effect
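Luminescence readout: decreased luciferase signal marks inhibited growth of reporter-expressing P. falciparum in infected red cells (2% hematocrit, 0.05% parasitemia final), exposed to compound two generations (96 h, 37 C, 5% CO2).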
SARS PLP yeast – SARS-CoV PLP inhibition in yeast; Potency, µM (highest dose often 32.9 µM), inactives show at the top dose activity, positive = growth rescue, hits mostly activators; S. cerevisiae expressing SARS-CoV PLpro, growth rescue; hit rate 0.19% among 330,000; note: 0% is about no effect; nearly all actives have a fitted effect of over 55% in size
Pf growth 48h – P. falciparum growth inhibition at 48 hours (one generation); hit rate 5.9% among 310,000; Potency, µM (series often up to 28.7 µM), for inactives: at the top dose activity change, negative = inhibition, usual class: inhibitors; P. falciparum luciferase growth in erythrocytes, 48 h; active = well fitted inhibition curve with a large enough effect; inconclusive = small, poorly fitted or top-dose-only effect, or another doubt; inactive = no such curve, though single readings can be large or run the other way; note: % is set by controls: 0 for no effect and ±100 for the full control effect
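Luciferase-expressing P. falciparum in infected erythrocytes (2% hematocrit, 0.1% parasitemia final) in RPMI 1640/0.5% Albumax were exposed to compound for 48 hours at 37 C, 5% CO2; growth read as luminescence.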
NS1 function inh – inhibitors of influenza NS1 protein function. hit rate 0.4% among 270,000. AID 2326. Potency, µM (top dose mostly 46.1 µM), for the others: top-dose activity, positive = more growth; note: actives are rising curves; nearly all actives have a fitted effect of over 50% in size
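OD600 was taken as the measure of yeast growth restored by compound in an NS1-expressing S. cerevisiae strain. Cells had been washed out of glucose medium and diluted 1:100 into galactose -URA medium, pH 6.0.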
Active calls of the source: *; ? = inconclusive; nt = no result given. This is a sample that favours compounds with a hit; in the whole collection about 9.5% have one here. Unless noted, calls come from the whole dose curve. Potency is the fitted concentration of half-maximal effect.

SMILES	RE007 growth inh	Pf growth 96h	SARS PLP yeast	Pf growth 48h	NS1 function inh
COC(=O)c1c(-c2c(Cl)cccc2Cl)noc1NC(=O)NN1CCOCC1	-7.3%	1.31µM*	1.6%	13.1µM*	1.6%
CCn1nnc2cc(C(=O)Nc3cc(OC)cc(OC)c3)ccc21	5.9%	38.7%	-2.0%	9.7%	nt
Cc1ccc(C)c(OCCn2cc(/C=C(\C#N)C(=O)NCc3ccco3)c3ccccc32)c1	12.1%	-0.3%	-0.9%	9.28µM*	7.3%
CCOc1ccc(C2CC(c3cccc(OC)c3OC)n3nnnc3N2)cc1Cl (stereo unspecified)	-19.8%	5.5%	1.9%	11.7µM*	-11.1%
CC(C)(C)c1ccc(C(=O)NCC(=O)N/N=C/c2cccnc2)cc1	3.6%	18.4%	0.6%	36.1%	-4.8%
CCOC(=O)C1CCCN(C(=O)c2cn(C)c3ccc(S(=O)(=O)N4CCCC4)cc3c2=O)C1 (stereo unspecified)	9.6%	-24.3%	4.8%	-21.3%	-8.4%
COCCN=c1scc(-c2ccccc2)n1/N=C/c1c[nH]c2ccccc12	-14.8%	?	-88.0%	?	18.8%
COC(=O)C1=C(C)N(c2ccccc2)C(=S)NC1c1ccccc1C(F)(F)F (stereo unspecified)	16.9%	?	-0.2%	10.4µM*	nt
COc1ccc([N+](=O)[O-])cc1NC1C2CC3CC(C2)CC1C3 (stereo unspecified)	-13.1%	0.522µM*	1.2%	7.9%	-5.3%
CC(NC(=O)c1ccc(OC2CCN(C(=O)c3cccnc3)CC2)cc1)C1CC1 (stereo unspecified)	-2.3%	11.7µM*	-1.3%	17.8%	-0.6%
Cc1coc2c1c(C)cc1oc(=O)c(CC(=O)NCCCCCC(=O)O)c(C)c12	7.8%	5.4%	1.9%	2.4%	4.8%
COc1ccccc1CN1C[C@@H]2C[C@@H](c3[nH]c4c(C)cccc4c3C)N3CCC[C@@]23C1=O	-15.0%	11.7µM*	-1.4%	6.57µM*	1.4%
CC(C)NC(=O)c1c(O)c2ccccc2[nH]c1=O	9.3%	4.15µM*	-0.5%	10.4µM*	-61.9%
Cc1cc(C)nc(-n2nc(C)cc2NC(=O)CNC(C)c2ccccc2)n1 (stereo unspecified)	7.3%	-7.3%	-3.9%	?	-1.0%
CC(=O)SC1CC2=CC(=O)CC[C@]2(C)C2CC[C@@]3(C)[C@@H](CC[C@@]34CCC(=O)O4)C12 (stereo partly specified)	nt	nt	nt	nt	-20.8%
CC(C)(C)c1ccc(-c2noc(-c3ccc4c(c3)CCO4)n2)cc1	3.5%	183.2%	-2.1%	119.4%	1.8%
COCCNC(=O)C(NC(=O)C1CCCCC1)C(C)C (stereo unspecified)	7.9%	0.738µM*	-7.7%	12.6%	nt
CCCCn1c(=N)n(CC(=O)c2ccc(Br)s2)c2ccccc21	1.8%	11.7µM*	0.3%	10.4µM*	-3.7%
CCOc1cc(S(=O)(=O)N2CCC(Cc3ccccc3)CC2)c(OCC)cc1-n1cnnn1	-0.3%	?	-2.6%	13.1µM*	23.1%
COc1ccc(NC(=O)/C(C#N)=C/c2ccc(Sc3nncn3C)c([N+](=O)[O-])c2)cc1	12.5%	?	0.2%	?	-0.2%
O=C1CCN(S(=O)(=O)c2ccccc2)CCN1CCOCc1ccccc1	-11.5%	9.28µM*	3.6%	-5.7%	8.0%
CC(C)CNS(=O)(=O)c1ccc(S(=O)(=O)N2CCCN(Cc3ccccc3)C2)cc1	-4.3%	10.3%	1.4%	11.7µM*	-1.4%
CC(C)(C)c1ccc(S(=O)(=O)N2CCN(Cc3cc4c(cc3O)OCO4)CC2)cc1	9.4%	-28.8%	-0.9%	-30.1%	nt
CCN(CC(=O)N1CCCCCC1)S(=O)(=O)c1ccc(C)cc1	-0.3%	7.38µM*	-3.9%	-15.3%	0.5%
COc1ccc(OCC(=O)Nc2c(C(=O)N3CCN(C)CC3)oc3ccccc23)cc1	-5.4%	9.28µM*	?	-8.9%	-10.6%
SMILES	RE007 growth inh	Pf growth 96h	SARS PLP yeast	Pf growth 48h	NS1 function inh
O=C(c1cc2ccccc2[nH]1)N(Cc1cccnc1)CC1CCCN(C2CCCCC2)C1 (stereo unspecified)	-0.8%	?	-3.4%	10.4µM*	-2.1%
CCCCNC(=O)CSc1nc2ccc(Nc3nc(N4CCOCC4)nc(N4CCOCC4)n3)cc2s1	2.7%	8.28µM*	1.2%	?	13.1%
COc1ccc(S(=O)(=O)N2CCCCC2)cc1C(=O)N1CCCCCC1	0.0%	nt	nt	nt	nt
NC(=O)c1ccc(-c2ccc(N3C(c4ccsc4)=Cc4ccc(F)cc4C3CC(=O)c3ccco3)cc2)cc1 (stereo unspecified)	9.1%	nt	nt	nt	nt
CCC1=C(OC(=O)N(CC)CC)N2C(=O)OC(=NCc3ccccc3)[C@]2(C)[C@H]2C1=CC[C@H]1C(=O)NC(=O)[C@H]12	0.2%	-3.7%	1.4%	?	-0.2%
CCOC(=O)c1c(C)[nH]c2ccc(O)cc12	-7.2%	?	0.4%	nt	-2.3%
CCc1nnc(NC(=O)CSc2ncnc3c2cnn3-c2ccc(OC)cc2)s1	0.1%	0.0037µM*	0.2%	57.3%	9.4%
Cc1cccc(NC(=O)c2nc[nH]c2C(=O)N[C@@H](Cc2ccccc2)C(=O)OC(C)(C)C)c1	12.7%	11.7µM*	-0.5%	?	?
CC(C)CC[n+]1ccccc1/C=C/c1ccc(N(C)C)cc1	-18.3%	-10.1%	-1.7%	0.928µM*	-7.8%
O=C1CCCc2cc3c(cc21)CC1(C3)Cc2cc3c(cc2C1)C(=O)CCC3	nt	?	0.9%	5.22µM*	-2.7%
COc1cc(C(=O)N2CCN(S(=O)(=O)c3ccc(C)cc3)CC2)ccc1OCC(=O)N1CCOCC1	-26.7%	nt	nt	nt	nt
CCOc1ccc(CCNC(=O)c2ccc3c(=O)[nH]c4c(C(=O)NC(C)C)sc(=S)n4c3c2)cc1	5.1%	3.29µM*	-4.8%	?	5.8%
CCOC(=O)c1[nH]c(COC(=O)c2ccccc2NC(=O)c2ccco2)c(C(=O)OCC)c1C	-1.8%	?	-2.6%	11.7µM*	0.8%
CN(C)S(=O)(=O)c1ccc(Cl)c(NC(=O)COC(=O)c2ccc(O)cc2)c1	-3.1%	-17.8%	0.2%	-14.7%	nt
COc1ccc(-n2c(N)c(-c3nc4ccccc4n3C)sc2=S)cc1	7.3%	28.4%	-2.1%	0.928µM*	3.2%
CCOC(=O)CCCSc1nnc(CCCCCN2C(=O)c3cccc4cccc(c34)C2=O)o1	3.9%	1.85µM*	18.6%	?	-4.9%
O=C(COc1ccc(F)cc1Br)Nc1ccccc1N1CCOCC1	2.2%	?	-4.5%	10.4µM*	nt
NS(=O)(=O)c1ccc(CCNC(=O)c2ccc(-c3ccccc3)cc2)cc1	30.5%	3.9%	2.8%	59.1%	?
O=C(c1ccccc1)[C@H]1[C@H](c2ccccc2[N+](=O)[O-])N1C1CCCCC1 (stereo partly specified)	nt	nt	nt	nt	-21.9%
CCOC(=O)c1ccc2ncc(C(=O)OCC)c(Nc3ccc(N4CCOCC4)cc3)c2c1	21.7%	?	9.3%	?	9.9%
Cc1ccc(C(=O)O/N=C(\N)Cc2cccs2)cc1[N+](=O)[O-]	-16.3%	10.4µM*	0.0%	68.7%	4.1%
Cc1cc(NC(=O)CN2C(=O)CCSc3ccccc32)no1	-23.6%	?	3.4%	0.0%	nt
CCOc1ccccc1NS(=O)(=O)c1cccc2nsnc12	-13.5%	nt	-3.0%	-4.7%	2.9%

Bioassay records deposited in PubChem BioAssay by National Center for Advancing Translational Sciences (NCATS).
